Structures can show the parent of a compound that is named as a salt.
What follows are compounds tested on HEPG2 (assay: Euclidean distance of Cell Painting phenotypic profile (signed KS, 77 features) to DMSO centroid (dimensionless distance); 5 or 10 uM (library dependent); higher = stronger phenotypic change vs DMSO (phenoactivity)). Conditions: 48 h.
How it was run: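 Library compounds were applied at 10 or 5 uM, depending on the library, with 0.1% DMSO final, for 48 h to five cancer lines and a healthy fibroblast line. After staining, cells were imaged confocally at 20X across 9 fields per well, and Harmony extracted 77 features, each scored as a signed Kolmogorov-Smirnov statistic against vehicle wells on the same plate. Phenoactivity is the Euclidean distance between each profile and the median vehicle profile, with profiles first plate-position corrected, correlation-weighted and averaged over replicates at the top dose.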

Row | SMILES | Euclidean distance
1 | COc1cc([C@@H]2c3cc4c(cc3[C@@H](O[C@@H]3O[C@@H]5CO[C@@H](C)O[C@H]5[C@H](O)[C@H]3O)[C@H]3COC(=O)[C@H]23)OCO4)cc(OC)c1O [Etoposide] | 4.18
2 | O=C(c1ccc(F)c(F)c1Nc1ccc(I)cc1F)N1CC(O)([C@@H]2CCCCN2)C1 [Cobimetinib (GDC-0973. RG7420)] | 5.18
3 | Cc1c(F)cccc1NC(=O)Nc1ccc(Cl)c(S(=O)(=O)[C@H]2CCCNC2)c1O | 0.926
4 | Nc1nc2[nH]cc(CCc3ccc(C(=O)N[C@@H](CCC(=O)O)C(=O)O)cc3)c2c(=O)[nH]1 [Pemetrexed] | 1.85
5 | COc1ccccc1N1CCN(CCN2C(=O)CC3(CCCC3)CC2=O)CC1 | 1.77
6 | CC[C@H]1OC(=O)[C@@](C)(F)C(=O)[C@H](C)[C@@H](O[C@@H]2O[C@H](C)C[C@H](N(C)C)[C@H]2O)[C@](C)(OC)C[C@@H](C)C(=O)[C@H](C)[C@H]2N(CCCCn3cc(-c4cccc(N)c4)nn3)C(=O)O[C@]12C [Solithromycin] | 2.27
7 | C[C@]12CC[C@@H]3c4ccc(O)cc4CC[C@H]3[C@@H]1CCC2=O [Estrone] | 0.472
8 | Oc1c2ccccc2c2c3c(cccc13)N=N2 | 1.13
9 | C=C1/C(=C\C=C2/CCC[C@]3(C)[C@@H]([C@H](C)CCCC(C)(C)O)CC[C@@H]23)C[C@@H](O)C[C@@H]1O [Calcitriol] | 0.859
10 | Cc1c(-c2cnccn2)ssc1=S [Oltipraz] | 1.11
11 | Cc1c(Nc2ncccc2C(=O)O)cccc1C(F)(F)F [Flunixin Meglumin] | 1.42
12 | CO/N=C(\C(=O)N[C@@H]1C(=O)N2C(C(=O)O)=C(COC(C)=O)CS[C@H]12)c1csc(N)n1 [Cefotaxime sodium] | 0.409
13 | c1coc(CNc2ncnc3[nH]cnc23)c1 [Kinetin] | 0.627
14 | CC[C@]1(O)C[C@H]2CN(CCc3c([nH]c4ccccc34)[C@@](C(=O)OC)(c3cc4c(cc3OC)N(C=O)[C@H]3[C@@](O)(C(=O)OC)[C@H](OC(C)=O)[C@]5(CC)C=CCN6CC[C@]43[C@@H]65)C2)C1 [Vincristine] | 3.99
15 | Nc1ncnc2c1ncn2[C@@H]1O[C@H](CO)[C@@H](O)[C@@H]1O [Vidarabine monohydrate] | 1.66
16 | COCCCN1CCC(NC(=O)c2cc(Cl)c(N)c3c2OCC3)CC1 [Prucalopride Succinat] | 0.684
17 | OC(CCCN1CCCCC1)(c1ccccc1)c1ccccc1 [Diphenidol HCl] | 0.89
18 | CN(C)CC/C=C1/c2ccccc2COc2ccc(CC(=O)O)cc21 [Olopatadine HCl] | 0.686
19 | NC(=O)c1cnccn1 [Pyrazinamide] | 1.95
20 | CC(C)NCC(O)c1ccc(O)c(O)c1 (centres undefined) [Isoproterenol sulfate dihydrate] | 0.763

Row | SMILES | Euclidean distance
21 | Cc1cc(F)c(Nc2ncnc3cc(OCc4ccccc4)ccc23)cc1O | 0.631
22 | CCCCCCCCCC(=O)CC(O)S(=O)(=O)O (centres undefined) [Sodium Houttuyfonate] | 1.06
23 | Oc1c(Br)cc(Br)c2cccnc12 [Broxyquinoline] | 0.735
24 | Nc1ccn([C@H]2CC[C@@H](CO)O2)c(=O)n1 [Zalcitabine] | 2.07
25 | Cc1cccc(-c2[nH]c(C(C)(C)C)nc2-c2ccc3nccnc3c2)n1 | 1.48
26 | O=C(CCCCCN1C(=O)c2cccc3cccc(c23)C1=O)NO [Scriptaid] | 2.92
27 | C[C@]12CCC3=C4CCC(=O)C=C4CC[C@H]3[C@@H]1CC[C@@]2(O)CC#N [Dienogest] | 1.12
28 | O=C(O)[C@@H](S)[C@@H](S)C(=O)O [Succimer] | 0.53
29 | Cc1c(-c2ccc(O)cc2)n(Cc2ccc(OCCN3CCCCCC3)cc2)c2ccc(O)cc12 [Bazedoxifene HCl] | 4.62
30 | Nc1ccn([C@@H]2O[C@H](CO)[C@@H](O)[C@@H]2O)c(=O)n1 [Cytarabine] | 2.79
31 | COc1cnc(NS(=O)(=O)c2ccc(N)cc2)nc1 [Sulfameter] | 1.49
32 | CC(C)c1ccc2oc3nc(N)c(C(=O)O)cc3c(=O)c2c1 [Amlexanox] | 0.909
33 | CCCN1C[C@H](C)[C@@H](O)[C@](C)(O)[C@@H](CC)OC(=O)[C@H](C)[C@@H](O[C@H]2C[C@@](C)(OC)[C@@H](O)[C@H](C)O2)[C@H](C)[C@@H](O[C@@H]2O[C@H](C)C[C@H](N(C)C)[C@H]2O)[C@](C)(O)C[C@H]1C [Gamithromycin] | 1.08
34 | Nc1ccc2ncnc(NCCc3ccc(Oc4ccccc4)cc3)c2c1 | 3.12
35 | O=S1(=O)CCN(CN2CCS(=O)(=O)NC2)CN1 [Taurolidine] | 0.654
36 | CC(C)Nc1cccnc1N1CCN(C(=O)c2cc3cc(NS(C)(=O)=O)ccc3[nH]2)CC1 [Delavirdine (mesylate)] | 0.607
37 | CC(COc1ccccc1Cc1ccccc1)N1CCCCC1 (centres undefined) [Benproperine phosphate] | 1.58
38 | CCC/C=C1\OC(=O)C2=C1CCC=C2 [Ligustilide] | 0.638
39 | Cc1cnc(NC(=O)Nc2cc(Br)c(C)cc2OC[C@@H]2CNCCO2)cn1 | 2.15

— the supplement of paper PMC10127200
